High-throughput results from PubChem.
Only a selection was taken, and hits are over-represented in it overall.
a7 integrin act – activates integrin-mediated alleviation for muscular dystrophy; alpha7betagal myoblasts, beta-gal FDG fluorescence, 48 h; Potency, µM (top dose mostly 38.3 µM), for inactives: at the highest dose activation, actives largely listed as activators; 350,000 compounds, 0.064% hits; AID 624291;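 also: 100% = response of the positive control SU9516; nearly all actives have a fitted effect of over 60% in size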
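Alpha7betagal+/- myoblasts (passage 13) were plated 16-24 hr, then exposed to compounds (1:260 dilution of DMSO stock) for 48 hours at 37C. After MPER lysis, β-galactosidase reporter activity was read as FDG fluorescence (ex 480/em 540) after 30 minutes.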
USP2a inh – blocks human ubiquitin-specific protease USP2a; Potency, µM (top dose mostly 38.3 µM), for inactives: top-dose activity change, negative = inhibition, usual class: inhibitors; 330,000 compounds, 0.01% hits; O75604; AID 463254; USP2 core, Ub-CHOP2 coupled fluorogenic reporter, 485/531;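 also: plate controls were DMSO wells for no effect and full inhibition by NEM control for full effect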
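Cell-free coupled assay: 10nM USP2 core preincubated 30min RT with compound in Tris-HCl pH 8.0/CaCl2/CHAPS buffer, then 25nM Ub-CHOP2 and 25nM reporter substrate; fluorescence (Ex 485/Em 531) read after 60min RT, normalized to NEM inhibition, concentration-response curves fitted.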
p53 reactivation – restores transcriptional activity of mutant p53. H1299 p53-A138V BP100-luciferase reporter, luminescence, 24 h. Potency, µM (titrated, usually from 92.2 µM), for inactives: top-dose activity change, positive = activation, hits mostly activators. 320,000 compounds, 0.063% hits; also: % of control where 0% means no effect; nearly all actives have a fitted effect of over 45% in size
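p53-null H1299 cells stably carrying temperature-sensitive p53-A138V and a BP100-luciferase reporter were pinned with compounds (4-point, 1:5 series) and held 24 hrs at 37 deg C. Luminescence was read 10 min after detection reagent.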
Eya2 phos inh – blocks the phosphatase activity of human Eya2. O00167. recombinant Eya2, OMFP fluorescence dephosphorylation (OMFP is methylfluorescein phosphate). Potency, µM (titrated, usually from 76.9 µM), for inactives: at the top dose activity, negative = inhibition, hits mostly inhibitors. 330,000 compounds, 0.006% hits; also: % is scaled to controls: 0 for no effect and ±100 for the full control effect
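Eya2 (0.2 uM) preincubated 10 min at ambient with compound, then OMFP substrate added at 50 uM; 10 min reaction in 50 mM HEPES pH 7.5, 50 mM NaCl, 5 uM MgCl2, 0.05% BSA, 1 mM DTT. Fluorescence read at Ex 485/Em 525 nm.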
ClpP mod – qHTS Assay for Activators of ClpP; ATP-dependent Clp protease proteolytic subunit (Bacillus subtilis (strain 168)), P80244; purified B. subtilis ClpP, FRET peptide cleavage, 20 min; Potency, µM (titrated, usually from 57.5 µM), inactives show at the highest dose activity change, negative = active; 340,000 compounds, 1.9% hits; AID 651965, 2013; active = well fitted falling curve with a large enough effect; inconclusive = small, poorly fitted or top-dose-only effect; inactive = no such curve, though single readings can be large or run the other way; also: the source files actives as falling curves though it sought activators and does not explain the sign; nearly all actives have a fitted effect of over 65% in size
Target sequence (P80244 whole entry, looked up): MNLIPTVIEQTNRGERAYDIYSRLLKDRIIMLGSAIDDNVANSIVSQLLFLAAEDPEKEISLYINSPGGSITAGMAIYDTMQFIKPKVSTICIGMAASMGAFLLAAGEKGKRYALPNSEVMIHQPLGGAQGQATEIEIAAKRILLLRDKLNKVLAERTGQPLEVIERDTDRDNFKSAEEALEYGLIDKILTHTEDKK
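Buffer: 100 mM Tris/HCl pH8, 100 mM KCl, 0.05% low protease BSA, 2.5% glycerol, 0.01% Tween-20. ClpP 10 microg/mL final; 20 min RT; delta FRET normalized to ADEP and DMSO controls.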
Mm-Cpn inhibitor – M. maripaludis TRiC chaperonin inhibition; 330,000 compounds, 0.031% hits; purified Mm-Cpn ATPase, ADP Transcreener TR-FRET; Potency, µM (top dose mostly 76.9 µM), for the others: at the top dose activity, negative = inhibition, actives largely listed as inhibitors; also: % is scaled to controls: 0 for no effect and ±100 for the full control effect; nearly all actives have a fitted effect of over 80% in size
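ATPase read-out: TR-FRET ADP immunoassay (anti-ADP Eu cryptate vs ADP-d2), ex 320 nm, em 590/665 nm; signal drops as ADP forms. Enzyme 25 nM, ATP 10 uM, 30 min at 37°C after 10 min compound preincubation.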
* = called active by the depositor; ? = inconclusive; nt = not tested or not shown; [ ] = another dose, or the depositor's remark. Unless noted, calls follow the shape of the dose curve; as a rule, active = well fitted curve in the direction sought with a large enough effect; inconclusive = small, poorly fitted or top-dose-only effect, or another doubt; inactive = no such curve, though single readings can be large; an effect the other way counts as inactive or inconclusive. Potency is read from the fitted curve at half-maximal effect.

SMILES	a7 integrin act	USP2a inh	p53 reactivation	Eya2 phos inh	ClpP mod	Mm-Cpn inhibitor
Cc1ccc(N2C(=O)CC(Cc3ccc(Cl)cc3)C2=O)cc1 (centres undefined)	14%	0%	nt	-5%	7.1µM*	0%
CC(C)(C)N/C=C(\C#N)S(=O)(=O)c1ccc(Br)cc1	11µM*	1%	6%	4%	-2%	0%
ClC(Cl)c1nnc(-c2ccccc2)c(-c2c[nH]c3ccccc23)n1	-38%	0%	-8%	3%	25µM*	2%
CCOC(=O)C(C)Oc1ccc2c(CC)cc(=O)oc2c1C (centres undefined)	-2%	1%	-4%	-34%	18µM*	-2%
Cc1onc(-c2ccccc2)c1C(=O)Nc1ccc2c(C)cc(=O)oc2c1	1%	-1%	-5%	4%	16µM*	-5%
COc1cc2nc(N3CCCN(C)CC3)nc(NC3CCN(Cc4ccccc4)CC3)c2cc1OC	nt	nt	nt	3%	4%	nt
O=C(NC1(C(F)(F)F)C(=O)Nc2c1c(=O)[nH]c(=O)n2-c1ccc(Cl)cc1)c1ccccc1F (centres undefined)	nt	nt	nt	nt	1%	nt
O=C(NCCc1ccc(Cl)cc1)c1cc(-c2ccc(Cl)cc2)n[nH]1	nt	nt	nt	nt	0%	nt
COc1cc2nc(N3CCOCC3)nc(NC3CCN(C)CC3)c2cc1OC	nt	nt	nt	nt	4%	nt
CCC(=O)Oc1ccc2oc(=O)cc(C)c2c1	6%	4%	?	-1%	-6%	1%
Cc1ccc(-n2nc(-c3ccccc3)cc2Nc2ccccc2N)cc1	30%	-12%	-14%	0%	0%	1%
Nc1ccc(/C=C/c2nc3ccccc3s2)cc1	nt	nt	nt	nt	-2%	nt
COc1cccc2sc(Nc3nc4ccc(NC(C)=O)cc4s3)nc12	-36%	-3%	?	-2%	1.1µM*	-4%
c1ccc(CC2CCN(c3nc4ccccc4n4nnnc34)CC2)cc1	-1%	-2%	?	14%	16µM*	0%
CCC(=O)N(CCc1ccccc1)Cc1cc2cc(OC)ccc2[nH]c1=O	5%	0%	-2%	14%	4%	-1%
CCc1ccc2oc(C(=O)Nc3nc(-c4ccccc4)ns3)c(C)c2c1	nt	nt	nt	nt	25µM*	nt
Cn1c2ccccc2c2ncn(Cc3ccco3)c(=O)c21	-12%[7.66 µM]	3%	-6%	1%	32µM*	0%
CN1C(=O)c2ccc(NC(=O)CSc3ccccc3)cc2C1=O	29%	2%	17%	-12%	1%	0%
O=C(c1cccc(S(=O)(=O)N2CCCC2)c1)N1CCCC(C(F)(F)F)C1 (centres undefined)	1%	0%	-1%	-1%	28µM*	0%
CCC1=NN2C(=N)/C(=C/c3cc(C)n(Cc4ccccc4)c3C)C(=O)N=C2S1	27%	1%	1%	1%	25µM*	2%
COc1ccc(CC(=O)Nc2c(C(=O)Nc3ccc(F)cc3)oc3ccccc23)cc1OC	nt	nt	nt	nt	-20%	nt
CCOc1ccc(C(C)NC(=O)CCC(=O)O)cc1 (centres undefined)	-5%	-2%	4%	-10%	28µM*	1%
CC(C)(C)OC(=O)[C@H](Cc1ccccc1)NC(=O)c1nc[nH]c1C(=O)N[C@@H](Cc1ccccc1)C(=O)OC(C)(C)C	-41%	-15%	-2%	-8%	-4%	3%
Clc1ccc2oc(-c3ccccn3)nc2c1	19%	0%	?	-1%	16µM*	-13%
COc1ccc(CNCCC(c2ccc3c(c2)OCO3)c2ccccc2OC)cc1 (centres undefined)	nt	nt	nt	nt	0%	nt
CSc1nc2c(c(=O)[nH]1)C(c1ccccc1)C1=C(CC(C)(C)CC1=O)N2 (centres undefined)	-18%	1%	0%	-5%	nt	0%
N#Cc1cc(-c2cccc(Cl)c2)c[nH]c1=O	2%	0%	4%	0%	22µM*	-1%
